Bioassay records as filed in PubChem.
This is a sample that favours compounds with a hit; in the whole collection about 2.9% have one here.
PLCg1 inh – PLC-gamma1 (human) inhibition, primary screen; inhibition, % at 12.2 µM; 370,000 compounds, 0.84% hits; P19174; purified PLC-gamma1, fluorogenic substrate, fluorescence; AID 720700; in the data active = inhibition above about 9.5%
ADAM10 inh – ADAM10 inhibition, QFRET primary screen | recombinant ADAM10, EDANS/DABCYL FRET peptide cleavage, 3 h | 370,000 compounds, 0.62% hits | inhibition, % at 7 µM | O14672;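 active = inhibition above a per-campaign cutoff equal to the mean of compounds falling between control-based bounds plus 3 SD, cut at about 20% in these data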
ADAM17 inh – inhibitors of human ADAM17; AID 720648; recombinant ADAM17, EDANS/DABCYL FRET peptide cleavage; P78536; 370,000 compounds, 0.83% hits; inhibition, % at 6.95 µM;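 active = inhibition above the mean of compounds lying between control limits plus 3 SD, set per campaign, cut at about 8.5% in these data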
Target sequence (P78536 215-824 limits assumed): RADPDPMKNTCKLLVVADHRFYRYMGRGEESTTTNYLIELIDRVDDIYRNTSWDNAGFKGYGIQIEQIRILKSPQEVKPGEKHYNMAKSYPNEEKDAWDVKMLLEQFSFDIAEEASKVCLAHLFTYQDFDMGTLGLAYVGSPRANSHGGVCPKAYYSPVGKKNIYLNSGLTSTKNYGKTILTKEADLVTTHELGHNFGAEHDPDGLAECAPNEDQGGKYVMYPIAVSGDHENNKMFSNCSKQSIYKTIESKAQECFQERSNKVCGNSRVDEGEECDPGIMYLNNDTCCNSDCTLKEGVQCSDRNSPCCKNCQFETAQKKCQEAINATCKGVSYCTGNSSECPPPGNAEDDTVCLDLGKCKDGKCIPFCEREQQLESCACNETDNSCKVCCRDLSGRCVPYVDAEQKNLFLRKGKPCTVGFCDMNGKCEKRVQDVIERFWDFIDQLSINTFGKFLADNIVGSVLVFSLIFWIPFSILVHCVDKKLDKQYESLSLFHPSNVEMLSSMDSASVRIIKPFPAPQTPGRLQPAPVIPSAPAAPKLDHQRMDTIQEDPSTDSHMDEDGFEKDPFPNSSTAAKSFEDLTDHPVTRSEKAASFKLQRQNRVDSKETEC
PLC-beta3 inh – inhibitors of human phospholipase C beta3. Purified PLC-beta3, fluorogenic substrate, fluorescence. inhibition, % at 12.2 µM. 370,000 compounds, 0.18% hits. Q01970. AID 720704; in the data active = inhibition above about 11%
proKLK7 act – proKLK7 (human) activation, primary screen | 370,000 compounds, 0.9% hits | purified proKLK7, EDANS-DABCYL substrate fluorescence; 100% is mature enzyme control, 0% vehicle | activation, % at 7 µM | P49862;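 active = activation above the mean of all tested compounds plus 3 SD, computed per campaign excluding outliers beyond control limits, cut at about 13% in these data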
proKLK7 act conf – proKLK7 activation, confirmation; AID 686949; shares compounds with proKLK7 act; activation, % at 7 µM; purified proKLK7, EDANS-DABCYL substrate fluorescence; scaled: vehicle 0, mature enzyme 100; 3,200 compounds, 68% hits;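 active = activation, as change over the incubation, above the mean of all tested compounds plus 3 SD, cut at about 13% in these data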
EDANS interfere – fluorescence interference counter-screen for KLK7 activators; activation, % at 7 µM; EDANS-DABCYL substrate fluorescence interference, no enzyme, 4 h; solvent 0%, active enzyme control 100%; 3,200 compounds, 80% hits; shares compounds with proKLK7 act;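 active = activation above the all-compound mean plus 3 SD, ignoring values outside control-based bounds, cut at about 4.8% in these data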;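 note: value is the 4 h activation minus the activation read at time zero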
EDANS interf – counter-screen for kallikrein-7 activators: EDANS-DABCYL interference, dose response. shares compounds with proKLK7 act. EDANS-DABCYL peptide fluorescence interference, no enzyme. EC50, µM. 250 compounds, 20% hits;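 active = compounds that raise the fluorescence signal in this interference counterscreen, with EC50 at or below 10 µM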;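 note: intact quenched peptide substrate alone read at 355 nm excitation and 520 nm emission; signal is fluorescence gain from T0 to T4 after four hours at room temperature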
A number is an active result; i = inactive; nt = no result shown.

SMILES	PLCg1 inh	ADAM10 inh	ADAM17 inh	PLC-beta3 inh	proKLK7 act	proKLK7 act conf	EDANS interfere	others
CCc1c(C(=O)N/N=C/c2sccc2C)nnn1-c1nonc1N	i	i	i	i	i	nt	nt
COC(=O)c1cc(-c2ccc3ccccc3c2)c(=O)n2c1CCC2	i	i	i	i	i	nt	nt
O=C1c2ccccc2-c2n[nH]c3cccc1c23	i	i	i	i	62.8	73.9	75.4
CC(=O)N1c2ccccc2-c2nc3ccccc3n2C1C (stereo not drawn)	i	i	i	i	i	nt	nt
COc1ccc(-c2cc(C(=O)N/N=C/c3cccnc3)c3cc(C)cc(C)c3n2)cc1	i	i	i	i	112.5	i	i
CC(=O)c1ccc(/C=C/c2nc3ccccc3n2C)o1	i	i	i	i	40	71	71
COc1cccc2c(=O)c3ccccc3oc12	i	i	i	i	13.3	14.6	21.5
O=C(N[C@H](Cc1ccccc1)C(=O)NCCCN1CCCC1=O)[C@H]1O[C@@H](n2ccc(=O)[nH]c2=O)[C@H](O)[C@@H]1O	i	i	i	i	i	nt	nt
COc1cc(/C=C/C(=O)c2ccccc2)cc(OC)c1OC	i	i	i	i	nt	nt	nt
O=C(O)CCc1nn2cc(-c3ccccc3)nc2[nH]c1=O	i	i	i	i	56	72	81
COc1ccccc1-c1cc(C(F)(F)F)nc(NCc2ccco2)n1	i	i	i	i	i	nt	nt
COc1ccccc1-c1coc2c(CN3CCCCC3C)c(O)ccc2c1=O (stereo not drawn)	i	i	i	i	53	66	64
C#CCOc1ccc(C2C3=C(COC3=O)Nc3cc4c(cc32)OCO4)cc1OC (stereo not drawn)	i	i	i	i	68.5	i	i
COC(=O)[C@]12C[C@H](CC(=O)N3CCCCC3)C(=O)N(Cc3ccco3)C1=C[C@H](C(C)(C)C)O[C@@H]2C	i	i	i	i	i	nt	nt
CC1Nc2ccccc2C(=O)N1NS(=O)(=O)c1ccccc1 (stereo not drawn)	i	i	i	i	21	i	4.5
CCCCC1CC2=C(C(=O)OC(C)(C)O2)C(c2cccc3ccccc23)O1 (stereo not drawn)	i	i	i	i	i	nt	nt
O=c1c(-c2ccc(Cl)cc2)coc2c(CN3CCOCC3)c(O)ccc12	i	i	i	i	18.9	20.7	23.2
C=CCN(c1ccccc1)S(=O)(=O)c1cccc(C(=O)OCC(=O)NCCOC)c1	i	i	i	i	i	nt	nt
COc1ccccc1-c1coc2c(CN3CCCC(C)C3)c(O)ccc2c1=O (stereo not drawn)	i	i	i	i	40	65	62
CCCCCCNC(=O)c1cc(-c2ccco2)nc2ccccc12	i	i	i	i	20.3	i	i
CCN(CC)CCN1C(=O)c2ccccc2NC1c1cccc(F)c1 (stereo not drawn)	i	i	i	i	72	35	33
C[C@H](NC(=O)c1nc[nH]c1C(=O)NC1CCN(C(=O)OC(C)(C)C)CC1)C(=O)OC(C)(C)C	i	i	i	i	i	nt	nt
COc1cc(NC(=O)c2cccs2)c(OC)cc1NC(=O)CCC(=O)Nc1ccc(C)cc1	i	i	i	i	123	i	i
C=CCNC(=O)c1cc2c(=O)n3ccccc3nc2s1	i	i	i	i	51.9	58.7	68.8
COC(=O)[C@]12C[C@H](CC(=O)N3CCCC3)C(=O)N(Cc3ccccc3)C1=C[C@H](C(C)(C)C)O[C@@H]2C	i	i	i	i	i	nt	nt
SMILES	PLCg1 inh	ADAM10 inh	ADAM17 inh	PLC-beta3 inh	proKLK7 act	proKLK7 act conf	EDANS interfere	others
Cc1nn(CCc2nn[nH]n2)c2nc(C(F)(F)F)cc(C(F)(F)F)c12	i	i	i	i	30.0	17.2	12.1	EDANS interf=i
COc1cc(/C=C2\CCCc3c2nc2ccccc2c3C(=O)O)cc(OC)c1O	i	i	i	i	i	nt	nt
CCCCC1OC2(C)OC(=N)C1(C#N)C(C#N)(C#N)C2c1ccccc1 (stereo not drawn)	i	i	i	i	14	47	50
Cc1c(CC(=O)NCC(=O)NCC(=O)N[C@@H](Cc2ccccc2)C(=O)O)c(=O)oc2c(C)c(O)ccc12	i	i	i	i	72	61	74
Cc1ccc(-n2c(SCc3ccc(Cl)c(Cl)c3)nnc2-c2ccc(C(C)(C)C)cc2)cc1	i	i	i	i	i	nt	nt
Cc1cc(=O)n2[nH]c(SCc3ccccc3)nc2n1	i	i	i	i	i	nt	nt
CCCC(C)C(=O)NC1CCCCN(Cc2ccccc2C)C1=O (stereo not drawn)	i	i	i	i	i	nt	nt
O=C(CNCCc1ccc(Cl)cc1)Nc1ccc(C(=O)N2CCCCC2)cc1	i	i	i	i	i	nt	nt
O=C(OCc1cc(=O)oc2cc(O)ccc12)c1cc(S(=O)(=O)N2CCOCC2)ccc1F	i	i	i	i	644	677	654
COc1ccccc1N(Cc1ccccc1)S(=O)(=O)c1cccc(C(=O)Nc2ncccc2C)c1	i	i	i	i	i	nt	nt
CSc1ccc(/C=C/C(=O)OCC(=O)NCC2CCCO2)cc1 (stereo not drawn)	i	i	i	i	18	14	16
CC[C@]12c3[nH]c4cc(CCC(=O)N(C)C)ccc4c3CCN1C(=O)[C@@H](CC(=O)NCCCN(C)C)C[C@@H]2C(=O)N1CCN(C(=O)C2CC2)CC1	i	i	i	i	i	nt	nt
COc1ccc(/C=N/NC(=O)c2nc(Cl)c(Cl)c(N)c2Cl)cc1COc1ccccc1F	i	i	i	i	42.1	58.8	72.5
CCn1c(=O)c2cc(C(=O)N3CCN(C)CC3)sc2c2ccccc21	i	i	i	i	28	i	8.0
CN1Cc2c(N3CCOCC3)nc3sc(C#N)c(N)c3c2CC1(C)C	i	i	i	i	17	68	70
O=C(C1CCN(c2cncnc2)CC1)N1CCOCC1	i	i	i	i	i	nt	nt
CCN1c2ccccc2-c2nc3ccccc3n2C1c1ccccn1 (stereo not drawn)	i	i	i	i	21.1	28.5	i	EDANS interf=i
COCC(C)n1c(C)cc(C(=O)COC(=O)c2nc3nc(C)cc(C)n3n2)c1C (stereo not drawn)	i	i	i	i	i	nt	nt
CCOC(=O)[C@]12CCCC3=C1N(CCC3)C(=O)[C@@H](CC(=O)N1CCN(C(=O)c3ccco3)CC1)C2	i	i	i	i	i	nt	nt
CCOc1ccc(N(CC(=O)NCCSc2ccccn2)S(=O)(=O)c2ccc(Cl)cc2)cc1	i	i	i	i	i	nt	nt
O=C(O)CCC(=O)NN1C(=O)c2ccccc2NC1c1ccc(F)cc1 (stereo not drawn)	i	i	i	i	17	38	31	EDANS interf=i
O=P(Nc1ccccc1)(Nc1ccccc1)c1ccccc1	i	i	i	i	i	nt	nt
